Source: PubChem BioAssay (National Center for Advancing Translational Sciences (NCATS))
uPA generation: qHTS for Inhibitors of Cell Surface uPA Generation; cell surface uPA generation assay, qHTS; Potency, µM (doses to about 38.3 µM), actives largely listed as inhibitors; 330,000 tested, 0.31% active; AID 540303, 2011; active means well fitted inhibition curve with a large enough effect; inconclusive means small, poorly fitted or top-dose-only effect; inactive means no such curve, though single readings can be large or run the other way; tested in mouse RAW 264.7 cells; further: nearly all actives have a fitted effect of over 55% in size
TDP1 cell CPT: qHTS for Inhibitors of human tyrosyl-DNA phosphodiesterase 1 (TDP1): qHTS in cells in presence of CPT | 420,000 tested, 12% active | Potency, µM (doses to about 46.2 µM), usual class: inhibitors | chicken DT40 Tdp1-/-;hTDP1 cells + 20 nM CPT, ATP luminescence, 48 h | AID 686979, 2013; further: nearly all actives have a fitted effect of over 55% in size
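Chicken DT40 Tdp1-/- cells stably complemented with human TDP1 were seeded at 400 cells/well in medium containing 20 nM camptothecin, exposed to pin-transferred compounds, and grown at 37 °C for at least 48 hr. Viability was read as ATP luminescence.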
DT40 TDP1 no CPT: qHTS for Inhibitors of human tyrosyl-DNA phosphodiesterase 1 (TDP1): qHTS in cells in absence of CPT; DT40 Tdp1-/- hTDP1 cells, no CPT, ATP luminescence, 48 h; Potency, µM (highest dose often 46.2 µM), most hits filed as inhibitors; 420,000 tested, 15% active; further: nearly all actives have a fitted effect of over 55% in size
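Chicken DT40 Tdp1-/- cells complemented with human TDP1, screened without camptothecin (DMSO vehicle only), 400 cells/well. Compounds pin-transferred, cells incubated at 37 °C for at least 48 hr. Growth read as ATP-dependent luminescence (CellTiter-Glo, 30 min at RT).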
miR-21 reporter: qHTS Assay for Modulators of miRNAs and/orActivators of miR-21; HeLa miR-21 FLuc reporter, luciferase, 48 h; Potency, µM (doses to about 38.3 µM), usual class: activators; 340,000 tested, under 10 active; AID 2288, 2010;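 further: miR-21 action dims this reporter so a rising signal means less miR-21 action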
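HeLa miR-21-FLuc reporter line, endogenous miR-21; 2000 cells/well in DMEM/10% FBS; compound titration up to ~40uM final, 48 h, 37 degree Celsius; luciferase detection reagent, 15 min lysis, CCD luminescence.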
TDP1 block: qHTS Assay for Inhibitors of Tyrosyl-DNA Phosphodiesterase (TDP1); Tyrosyl-DNA phosphodiesterase 1 (Homo sapiens), Q9NUW8; AID 485290, 2010; recombinant TDP1, AlphaScreen DNA substrate cleavage; 350,000 tested, 0.28% active; Potency, µM (top dose mostly 130 µM), usual class: inhibitors; further: nearly all actives have a fitted effect of over 40% in size
Target sequence (Q9NUW8 whole entry, looked up): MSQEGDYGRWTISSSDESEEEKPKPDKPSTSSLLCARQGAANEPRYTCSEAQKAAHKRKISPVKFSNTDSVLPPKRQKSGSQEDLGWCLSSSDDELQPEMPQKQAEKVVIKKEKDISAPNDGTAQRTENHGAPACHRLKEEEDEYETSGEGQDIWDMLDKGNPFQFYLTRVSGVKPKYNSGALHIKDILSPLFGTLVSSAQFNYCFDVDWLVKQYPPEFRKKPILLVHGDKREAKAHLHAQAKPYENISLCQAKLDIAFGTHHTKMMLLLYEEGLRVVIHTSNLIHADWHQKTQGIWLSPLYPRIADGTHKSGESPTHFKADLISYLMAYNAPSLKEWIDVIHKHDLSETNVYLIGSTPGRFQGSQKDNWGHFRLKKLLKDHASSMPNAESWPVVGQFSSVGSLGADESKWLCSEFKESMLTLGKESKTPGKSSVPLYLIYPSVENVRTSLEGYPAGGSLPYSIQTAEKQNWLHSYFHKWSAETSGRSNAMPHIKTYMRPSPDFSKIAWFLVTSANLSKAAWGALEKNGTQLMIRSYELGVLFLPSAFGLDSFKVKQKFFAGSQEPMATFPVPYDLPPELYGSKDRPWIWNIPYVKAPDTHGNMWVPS
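Recombinant human Tdp1 (E. coli-expressed, 1 nM final) preincubated with compounds 15 min at room temperature, then 5'-biotin/3'-phosphotyrosine-FITC DNA substrate (15 nM final) added for 5 min. AlphaScreen beads (10 ug/ml final) added 10 min; cleavage lowers signal.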
A number is an active result; i = inactive; ? = inconclusive; nt = no result shown; ! = a repeat was not active; [ ] = remark or other dose. Most compounds without a hit are left out; they make up all but 16% or so of the library. Unless noted, the call rests on the fitted dose curve; in most records, active means well fitted curve in the direction sought with a large enough effect; inconclusive means small, poorly fitted or top-dose-only effect, or another doubt; inactive means no such curve, though single readings can be large; an effect the other way counts as inactive or inconclusive.

SMILES	uPA generation	TDP1 cell CPT	DT40 TDP1 no CPT	miR-21 reporter	TDP1 block
Cc1cc(C(=O)N/N=C/c2cc(Br)cc([N+](=O)[O-])c2O)c2ccccc2n1	i	?	?	i	i
COc1ccc(CN2CCN(C(=O)c3ccc(S(=O)(=O)N4CCCCCC4)cc3)CC2)cc1	i	?	14.6µM	nt	i
CCC(=O)NC(=S)Nc1ccc(NC(=O)COc2ccc([N+](=O)[O-])cc2)cc1	i	?	23µM	i	i
COc1ccc(C(O)c2ncc(-c3cccc(C(F)(F)F)c3)[nH]2)cc1F (stereo unspecified)	nt	16µM	?	nt	nt
O=C(Oc1oc(-c2ccco2)nc1C=Nc1ccc(Cl)cc1)c1ccco1	i	10µM	9.2µM	i	i
O=C(c1ccc(Cl)cc1)N1CCN(c2ccnc3cc(Cl)ccc23)CC1	i	?	13µM	i	i
O=C(NC1CC1)C1CCN(C2CCN(C(=O)CCOc3ccccc3)CC2)CC1	i	i	i	i	nt
COC(=O)c1ccc(NC(=O)NC(C)c2c(-n3cccc3)sc(C)c2C)cc1 (stereo unspecified)	nt	?	?	?	i
C=C(C)COc1ccc(-c2n[nH]c(C)c2-c2ccc(OC)c(OC)c2)c(O)c1	i	3.7µM	2.6µM	?	nt
Cc1cccc(NC(=O)CSc2c(C)cnc3c2c(=O)n(C)c(=O)n3C)c1C	nt	i	?	i	i
O=C(Nc1ccc(CN2CCCCC2)cc1)Nc1ccc(Br)cc1Cl	i	18µM	16µM	i	i
COc1ccc(C)cc1S(=O)(=O)N(CC(=O)Nc1cccc([N+](=O)[O-])c1)c1ccccc1	i	15µM	21µM	i	i
O=C(Nc1ccccc1)C1COc2ccccc2O1 (stereo unspecified)	i	i	i	i	i
COc1ccc(Cn2c(SCc3ccc(C(=O)NCc4cccs4)cc3)nc3cccnc32)cc1	nt	?	i	i	i
Cc1ccc(-n2ncc3c(NCc4ccco4)ncnc32)cc1C	i	i	i	i	i
CCCCCCCNC(=O)C1(CC2CC(c3ccc(Cl)cc3)=NO2)CCN(C(=O)C2CCCC2)CC1 (stereo unspecified)	i	?	?	i	nt
CCOC(=O)N1CCc2c(sc(NCc3cccs3)c2C(=O)Nc2ccc(OC)cc2OC)C1	nt	?	?	?	i
CC1CCCC(C)N1/N=C/c1ccc(C(=O)O)cc1 (stereo unspecified)	i	i	?	i	i
COc1ccc(S(=O)(=O)N(CC(=O)Nc2cccnc2)c2ccc(C)cc2)cc1OC	nt	i	i	i	i[12.3 µM]
CCN(CC)S(=O)(=O)c1ccc(NC(=O)C(C)N(c2ccc(OC)cc2)S(C)(=O)=O)cc1 (stereo unspecified)	nt	?	18µM	i	i
CC1(c2ccc3ccccc3c2)CCC(=O)O1 (stereo unspecified)	i	i	i	nt	nt
CCN1C(=O)[C@@H]2[C@@H](c3ccc(-c4ccc(C(C)=O)cc4)c(OC)c3)N3CCC[C@@]3(C(=O)OC)[C@@H]2C1=O	i	?	?	nt	i
COc1ccc(C(Nc2ccccn2)c2ccc3ccc(C)nc3c2O)cc1C (stereo unspecified)	nt	?	?	i	nt
COc1ccc(Cn2ccc3nc(C)c(C(=O)N4CCN(c5ccccc5F)CC4)cc3c2=O)cc1	nt	23µM	18µM	i	i
CCCCC(=O)N(c1ccc2oc(C)c(C(C)=O)c2c1)S(=O)(=O)c1ccc(F)cc1C	nt	14.6µM	10.3µM	i	i
SMILES	uPA generation	TDP1 cell CPT	DT40 TDP1 no CPT	miR-21 reporter	TDP1 block
CCN(CC)S(=O)(=O)c1cccc(C(=O)NCCCN2CCOCC2)c1	i	i	i	i	i
O=C(c1ccc2c(=O)n3c(nc2c1)CCCCC3)N1CCN(c2ccc(Cl)cc2)CC1	i	23.1µM	18.4µM	i	nt
CC(C)CC1(C(=O)O)C=CCN1C(=O)c1ccccc1 (stereo unspecified)	nt	nt	nt	nt	i
Cc1ccccc1CSCC(=O)N/N=C/c1cccs1	i	?	?	i	i
CCCCn1c(N)c(N(CCC(C)C)C(=O)c2ccc(C)c(S(=O)(=O)N3CCOCC3)c2)c(=O)[nH]c1=O	i	i	i	nt	i
O=S(=O)(NC1CCCCC1)c1cccc2nsnc12	i	i	i	i	i
CCOc1ccccc1OCCCC(=O)Nc1sccc1C(N)=O	i	?	16µM	i	i
CCc1ccc(S(=O)(=O)N2CCN(Cc3ccco3)CC2)cc1	i	i	?	i	i
COCCn1ccc2c(OCC(=O)NCc3ccccc3)cccc2c1=O	i	i	i	nt	i
